Consider 62 compounds from PubChem BioAssay AID1851 (National Center for Advancing Translational Sciences (NCATS), 2009).

Usually AC50 stands for the midpoint of the concentration-response curve, whichever way the signal moves.

Screen size: about 16,000 compounds; about 5,100 (32%) were called active. Roughly 25% stayed inconclusive and do not appear here. The list shows a part of the results. Unmarked numbers belong to inactive results. Calls follow the shape of the dose curve; as a rule, active = well fitted curve in the direction sought with a large enough effect; inconclusive = small, poorly fitted or top-dose-only effect, or effect the other way; inactive = no such curve, though single readings can be large or run the other way.
% is scaled to controls: 0 for no effect and ±100 for the full control effect.

Sequence of Cytochrome P450 3A4 (Homo sapiens) (P08684 whole entry, looked up): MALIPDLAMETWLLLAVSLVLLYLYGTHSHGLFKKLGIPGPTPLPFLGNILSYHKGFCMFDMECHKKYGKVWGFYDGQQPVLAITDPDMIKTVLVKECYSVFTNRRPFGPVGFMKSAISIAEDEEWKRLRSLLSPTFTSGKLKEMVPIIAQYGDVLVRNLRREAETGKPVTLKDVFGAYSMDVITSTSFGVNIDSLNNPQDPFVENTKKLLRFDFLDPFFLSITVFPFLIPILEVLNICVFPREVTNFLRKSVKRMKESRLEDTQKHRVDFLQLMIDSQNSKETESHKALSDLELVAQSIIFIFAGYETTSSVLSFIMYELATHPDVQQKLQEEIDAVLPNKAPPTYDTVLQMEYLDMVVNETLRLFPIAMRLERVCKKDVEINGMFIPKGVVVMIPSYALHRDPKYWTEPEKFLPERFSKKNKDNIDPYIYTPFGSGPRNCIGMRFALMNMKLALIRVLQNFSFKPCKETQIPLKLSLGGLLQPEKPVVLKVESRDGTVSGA

The assay concerns the target Cytochrome P450 3A4 (Homo sapiens) (UniProt P08684). Description: Cytochrome panel assay with activity outcomes. The settings on record: recombinant CYP, pro-luciferin dealkylation, luminescence, p450-cyp3a4; series mostly up to 57.1 µM.
Take `CN(C)C(=O)Oc1cccc([N+](C)(C)C)c1`: the AC50 result is “inactive”.

For `CCC(=O)NNc1cc(=O)c2c(=O)n(C)c(=O)n(C)c2[nH]1`, the activity, negative = inhibition was 1.3% [at 2.29 µM]. Turning to `O=C(Nc1nnc(-c2ccc(Cl)cc2)o1)Nc1ccccc1Cl`, the activity, negative = inhibition is -3.31% [at 2.29 µM].

In the case of `CC(/C=N/n1c(-c2cccnc2)n[nH]c1=S)=C\c1ccccc1`, the AC50 is 2 µM (active). Take `OCCCNc1ncnc2[nH]ncc12`: the activity, negative = inhibition was -20.7% [at 11.4 µM]. On to `COc1ccc2c(c1)C(=O)N(c1ccccc1)C(=O)C2`, for which the AC50 was 2.24 µM (active). As to `O=C(O)[C@H]([C@H]1NCCS1)N1Cc2ccccc2C1`, the activity, negative = inhibition is -4.44% [at 11.4 µM].

Turning to `CN(C)CCNC(=O)C(C(=O)c1ccc(F)cc1)n1ccccc1=O` (configuration not stated), the AC50 result is “inactive”.

Turning to `COc1ccc(Cc2ccccc2C(=O)O)c2ccccc12`, the activity, negative = inhibition was -12.8% [at 11.4 µM].

As for `COc1ccc2cc(CCNC(=O)C3CC3)c(=O)[nH]c2c1`, the AC50 entry is “inactive”. For the compound `COC1=C(OC)C(=O)c2ccccc2C1=O`, the concentration at half-maximal activity (AC50) was 20 µM (active).

As to `CCC(=O)Nc1ccc(C(=O)OCC(=O)c2ccc(C)c([N+](=O)[O-])c2)cc1`, the AC50 is 7.94 µM (active). `Cc1ccc(C(=O)NC(=S)Nc2cc(C(F)(F)F)ccc2Cl)cc1`: the AC50 entry is “inactive”.

With `Cn1c(=O)c2[nH]cnc2n(C)c1=O`, the AC50 entry was “inactive”. As for `c1ccc([C@@H]2CN3CCSC3=N2)cc1`, the AC50 result was “inactive”. On to `CN(C)CCn1nnnc1SCC1=C(C(=O)O)N2C(=O)[C@@H](NC(=O)Cc3csc(N)n3)[C@@H]2SC1`, for which the AC50 result is “inactive”.

On to `CCn1c(SCc2cccc(C)c2)nnc1-c1ccc(C)cc1`, for which the AC50 was 8.91 µM (active). Same read-out and setting: under `Cc1ccc(C(=O)c2cn(-c3ccc(F)c(Cl)c3)nn2)cc1` stands “inactive”. With `COc1ccc(OC)c(-c2cc(C(=O)O)c3cc4ccccc4cc3n2)c1`, the activity, negative = inhibition was 6% [at 11.4 µM].

In the case of `O=C(O)C(Cc1ccccc1)Cc1ccccc1`, the activity, negative = inhibition is 5.23% [at 11.4 µM].

In the case of `Cc1ccc(CNC(=O)C2CCC(=O)N2C2CCCCC2)cc1` (configuration not stated), the AC50 was 7.94 µM (active). On to `O=C(NCc1ccco1)c1nc2c(nnn2Cc2cccc(Cl)c2)c(=O)[nH]1`, for which the AC50 entry is “inactive”. As to `CC(Oc1ccc(Cl)cc1)C(=O)/C=C/N(C)C` (configuration not stated), the AC50 entry is “inactive”. The same measure, in the same setting: the figure for `Cc1nc2cnc(Nc3ccccc3)nc2n(Cc2cccs2)c1=O` is 7.94 µM (active); for `CC(=O)Nc1ccc(S(=O)(=O)N2CCN(c3nc(NC4CCCC4)c4ccccc4n3)CC2)cc1` it is 3.16 µM (active). The same measure, in the same setting: the figure for `Clc1ccc2c(c1)C(c1cccs1)=NNC(c1cccnc1)=N2` is 10 µM (active). Consider `O=C(O)CCCCCn1c(SCC(=O)N2CCCC2)nc2ccsc2c1=O`, for which the AC50 result was “inactive”. `CCN(CC)CCOc1ccc(/C(=C(\Cl)c2ccccc2)c2ccccc2)cc1`: the AC50 entry is “inactive”. Turning to `COc1cccc(-c2nccc(NCc3cccnc3)n2)c1`, the AC50 is 1.26 µM (active). For `O=C(NC1CCCc2ccccc21)C1CCN(S(=O)(=O)N2CCCCCC2)CC1` (configuration not stated), the AC50 was 7.94 µM (active). Same read-out and setting: the entry for `CCCNC(=O)Nc1ccc2c(c1)nc(C)n2C` is “inactive”; for `Cc1cccc(NC(=S)N(CCc2nc3cc(C)c(C)cc3[nH]2)Cc2cccnc2)c1` it is 2.24 µM (active). `COc1cccc(C=NC=Nc2cccc(OC)c2)c1`: the AC50 was 20 µM (active). For the compound `Cc1cc(C)nc(Nc2n[nH]c(COc3ccc4ccccc4c3)n2)n1`, the concentration at half-maximal activity (AC50) is 5.01 µM (active). On to `COc1ccc(OC)c(C2N(c3cc(C)on3)C(=O)C3CCCN32)c1` (configuration not stated), for which the AC50 result is “inactive”. For `O=C(O)c1cc(=O)c2ccc(Cl)cc2[nH]1`, the AC50 entry is “inactive”. As for `NS(=O)(=O)c1ccc(N=Nc2c(O)c(C(=O)O)cc3ccccc23)cc1`, the activity, negative = inhibition is -2.48% [at 11.4 µM]. As for `CCC(Sc1ncccc1C(=O)O)C(=O)N1CCOCC1` (configuration not stated), the AC50 result was “inactive”.

As to `Cc1nnc(SCC(=O)Nc2nccs2)[nH]c1=O`, the AC50 result was “inactive”. The same measure, in the same setting: the entry for `COc1ccccc1-c1cc(N(C)Cc2ccco2)ncn1` is “inactive”; for `C[C@]1(c2ccccc2)O[C@@H]2C[C@@H]3[C@@H]4CCC5=CC(=O)C=C[C@@]5(C)[C@]4(F)[C@H](O)C[C@]3(C)[C@@]2(C(=O)CO)O1` it is 3.16 µM (active); for `Cc1noc(C)c1C(=O)N1CCC2(CCN(Cc3nccs3)CC2)CC1` it is “inactive”. Still for that read-out and setting: under `O=C(c1csnn1)N1CCC2(CC1)CCN(c1ccccc1)CC2` stands “inactive”. For `COc1cc(CNn2nnnc2N)ccc1OCc1c(Cl)cccc1Cl`, the concentration at half-maximal activity (AC50) was 0.562 µM (active). Still for that read-out and setting: under `CC(Oc1ccccc1)C(=O)Nc1nc2c(s1)C(=O)CC(C)(C)C2` (configuration not stated) stands “inactive”. The same measure, in the same setting: under `c1ccc(CNc2ccnc(-c3ccc4c(c3)OCO4)n2)cc1` stands 0.794 µM (active); under `C=CCN1CCc2cc(O)c(O)cc2[C@H](c2ccccc2)C1`, “inactive”; under `CCCCN(C)Cc1c(C)[nH]c2ccc(Cl)cc2c1=O`, “inactive”. Still for that read-out and setting: the figure for `COc1ccc(CCN2CC34C=CC(O3)C(C(=O)NCc3ccccc3)C4C2=O)cc1OC` (configuration not stated) is 2.82 µM (active); for `Cc1ccc(NC(=O)c2cc(N3C(=O)C4CC=CCC4C3=O)ccc2N2CCOCC2)cc1Cl` (configuration not stated) it is 12.6 µM (active).

With `O=c1[nH]c(=O)n([C@@H]2C[C@H](O)[C@H](CO)O2)cc1C(F)(F)F`, the activity, negative = inhibition is -12.5% [at 25.6 µM]. As for `COc1ccc(/C=N/n2c(-c3cccs3)n[nH]c2=S)cc1`, the AC50 was 8.91 µM (active). Still for that read-out and setting: under `O=C(Nc1ccc(-c2csc(-c3ccccc3)n2)cc1)c1ccccc1Cl` stands “inactive”; under `CCN(CC)S(=O)(=O)N1CCC(C(=O)NCc2ccc(C)cc2)CC1`, 11.2 µM (active); under `COc1cc(-c2ccc(=O)[nH]n2)ccc1OC(F)F`, “inactive”. On the same count and under the same terms, the entry for `CC1(CCC#N)N=C(SCCC#N)N(c2ccccc2)C1=O` (configuration not stated) is “inactive”. The same measure, in the same setting: under `Cc1cccc(C(=O)NN(C)c2nc(-c3ccccc3)nnc2C(F)(F)F)c1` stands “inactive”. Regarding `COc1cc(-c2nnc(SCC3(c4ccccc4)OCCO3)o2)cc(OC)c1OC`, the AC50 was 4.47 µM (active).

Regarding `CC(=O)NC1(c2ccc(F)cc2)CCN(C(=O)Nc2ccc(F)cc2F)CC1`, the AC50 entry was “inactive”. Consider `O=C(NNC(=O)c1sc2ccccc2c1Cl)Nc1ccc(Cl)cc1`, for which the half-maximal activity concentration (AC50) was 12.6 µM (active). Consider `COC(=O)C/C=C\[C@@H](C)[C@@H](/C=N\OC[C@@H](O)COCc1ccco1)NS(=O)(=O)c1ccc(C)cc1`, for which the half-maximal activity concentration (AC50) is 3.16 µM (active). The same measure, in the same setting: under `Cc1[nH]n2c(=O)c3c(nc2c1-c1cccc2ccccc12)CCC3` stands “inactive”.
